# The whole screen tested about 360,000 compounds, of which about 9,100 (2.5%) were called active. Another 4% or so got no clear call; they are omitted. The full list was thinned out, with actives kept by preference. A number with no mark means an inactive call. Cut-off read from the data, not from the text of the source: active = max response below about -50%; inconclusive = no clear call, values can overlap the other calls; inactive = above that.
# Target: D(3) dopamine receptor (Homo sapiens) (UniProt P35462)
# Sequence (P35462 whole entry, looked up): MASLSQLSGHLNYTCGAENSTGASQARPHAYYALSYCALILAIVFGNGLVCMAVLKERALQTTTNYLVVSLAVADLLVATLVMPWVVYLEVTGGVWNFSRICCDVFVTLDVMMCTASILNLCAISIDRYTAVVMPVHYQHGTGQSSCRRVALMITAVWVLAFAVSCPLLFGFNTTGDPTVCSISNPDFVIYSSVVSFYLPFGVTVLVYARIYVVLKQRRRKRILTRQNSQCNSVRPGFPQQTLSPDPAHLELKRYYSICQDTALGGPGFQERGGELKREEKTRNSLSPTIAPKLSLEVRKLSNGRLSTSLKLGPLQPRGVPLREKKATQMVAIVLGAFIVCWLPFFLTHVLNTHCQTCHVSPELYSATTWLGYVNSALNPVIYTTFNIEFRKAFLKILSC
# Assay: qHTS of D3 Dopamine Receptor Antagonist: qHTS
# Details: D3R cells, DiscoveRx beta-arrestin luminescence, antagonist mode; hits give low values
# Summary of the method: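 Cells expressing the human receptor were seeded at 1500 cells/well, incubated overnight at 37 degrees C in 5% CO2, then exposed to library compounds with dopamine controls for 90 minutes at 37 degrees C before luminescent detection.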
# % is set by controls: 0 for no effect and ±100 for the full control effect.
row,SMILES,"max response, negative = inhibition"
1,CC(=O)Nc1cccc(-c2cc3nc(NCc4cccnc4)n(C)c(=O)c3s2)c1,17.6%
2,CCCCn1nnnc1C(c1cc2ccccc2o1)N(C)Cc1ccc(Cl)c(Cl)c1 (centres undefined),16.5%
3,CC(OC(=O)c1cccc(S(=O)(=O)N2CCOCC2)c1)C(=O)NCC1CCCCC1 (centres undefined),-12.6%
4,CC(C)Nc1nc(NCCOc2ccccc2Cl)c2sccc2n1,0%
5,CCOC(=O)c1cc(NC(=O)c2cccnc2)ccn1,-0.585%
6,CN1OC[C@@H]2CN(S(=O)(=O)c3cccc4ccccc34)[C@H](c3ccc(N4CCCCC4)cc3)C[C@@H]21,0%
7,O=C(O)c1cccc(NC(=O)c2cc(-c3cccc(Cl)c3)nc3ccccc23)c1,14.5%
8,COc1cccc(CN2CCC(C(=O)NC(c3ccc4c(c3)OCO4)c3ccccn3)CC2)c1 (centres undefined),-21.6%
9,COc1cnc(-c2ccccn2)nc1Oc1ccc(C(C)(C)C)cc1,-52.8% (active)
10,CCCCCCCCN1C(=O)[C@H](CC(=O)NCc2cccc3ccccc23)C[C@@]2(C(=O)OC)CCCCC=C12,10.6%
11,O=C(C[C@H]1CC[C@H]2[C@@H](COC[C@H](O)CN2C(=O)c2ccccn2)O1)N1CCN(c2ccccc2)CC1,-25.4%
12,Cc1ccccc1S(=O)(=O)NC(=O)C1(C)CCN1C(=O)Cc1ccc(Cl)cc1Cl (centres undefined),-7.52%
13,O=C(NCCOc1ccccc1)N1[C@H]2CC[C@@H]1C=C(c1ccc(F)cc1OCc1ccccc1)C2,56.5%
14,COc1ccccc1CNC(=O)CCn1c(=O)sc2ccccc21,-166% (active)
15,O=S(=O)(c1cccc(C(F)(F)F)c1)N1c2ccccc2-n2cccc2C1c1cccnc1 (centres undefined),9.86%
16,CCOc1ccc(C2/C(=C(/O)c3ccc4c(c3)CC(C)O4)C(=O)C(=O)N2CCCn2ccnc2)cc1 (centres undefined),-12.2%
17,CCOC(=O)c1c(S(=O)(=O)Nc2ccc(CN3CCC(C)CC3)cc2)c(C)n(C)c1C,-51% (active)
18,CC(C)(C)N1C(=O)c2c(C(=O)OCc3ccccc3)[nH]c(-c3ccccc3)c2C1=O,-3.03%
19,O=C(Cc1ccc(-n2c(=O)[nH]c3ccccc3c2=O)cc1)N1CCN(c2cccc(Cl)c2)CC1,36.6%
20,CCN(CC(=O)Nc1c(F)cccc1F)C(=O)c1ccc(Sc2nncn2C)c([N+](=O)[O-])c1,2.59%

row,SMILES,"max response, negative = inhibition"
1,Cc1ccc(-c2cc(C(=O)NC3CCN(Cc4ccccc4)CC3)c3ccccc3n2)cc1,-13.4%
2,O=C(Nc1ccc(OCCO)cc1)c1csc([C@H]2C[C@H](O)[C@@H](CO)O2)n1,-7.51%
3,CCOC(=O)C(NC(C)=O)C(=O)Nc1ccc(OC)cc1 (centres undefined),-11.9%
4,O=C1[C@H]2[C@@H](c3ccc(Cl)cc3)N3C(=O)N(c4cccc(F)c4)C(=O)[C@@]3(Cc3ccccc3)[C@H]2C(=O)N1C1CCCCC1,-0.596%
5,COc1cc(CNc2ncnc3c2ncn3[C@H]2CN(Cc3cccs3)C[C@@H](CO)O2)cc(OC)c1OC,13%
6,CC(C)Nc1ncnc2c1ncn2[C@H]1CN(Cc2ccncc2)C[C@@H](CO)O1,4.5%
7,COc1ccccc1N1CCN(Cc2cc(OC)c3c(c2)OCO3)CC1,-91.2% (active)
8,CC(=O)c1cccc(-c2cnc3c(NC=O)cc(-c4ccc(N(C)C)cc4)cn23)c1,4.39%
9,CNc1cncc(-c2ccc(NS(C)(=O)=O)cc2)n1,-5.71%
10,CCOc1ccc(CCN2C(=O)C(=O)N([C@@H](Cc3ccc(O)cc3)CN3CCC[C@H]3CN3C(=O)C(=O)NC[C@@H]3CC(C)C)C[C@@H]2Cc2ccccc2)cc1,-23.4%
11,OCCC1CN(Cc2ccc(Oc3ncccn3)cc2)CCN1CCc1ccccc1 (centres undefined),-10.3%
12,Cc1n[nH]c(=S)n1/N=C/c1ccc(Br)o1,-55% (active)
13,CCOc1ccccc1NC(=O)NC1CCCCCCC1,0.28%
14,Cc1ccc(S(=O)(=O)N2[C@@H](Cc3ccccc3)CO[C@H]2CC(=O)OCc2ccccc2)cc1,-24.9%
15,CCOC(=O)c1cc(-c2sc(NC(=O)c3ccccc3)nc2C)n(CCO)n1,-12.9%
16,Cc1cccc(N(CC(O)CN(C)C)S(=O)(=O)c2ccccc2)c1 (centres undefined),0.407%
17,Cc1cc(=O)oc(C)c1C(=O)NCCN(C)Cc1ccccc1,-76.1% (active)
18,O=C(NC1CCN(Cc2ccccc2)CC1)c1ccccc1F,-72.3% (active)
19,COc1ccc(-c2c(C#N)cnc(C)c2C)c(O)c1OC,9.2%
20,CC1(C(=O)NCCc2c[nH]c3ccccc23)C=CC2(CCCCC2)N1C(=O)c1ccccc1 (centres undefined),45.7%

row,SMILES,"max response, negative = inhibition"
1,COc1cccc(CC2(CO)CCN(Cc3cnc(-c4cccc(C)c4)nc3)CC2)c1,33.5%
2,CCCNC(=O)C1(C)CCCN(C(=O)c2oc3ccccc3c2C)C1 (centres undefined),-13.3%
3,Cc1ccc(S(=O)(=O)N2CCOCC2)cc1C(=O)Nc1ccccc1N1CCCC1,13.7%
4,COc1ccc(/C=C2\SC(=S)N(CCC(=O)N3CCOCC3)C2=O)cc1OC,-14.3%
5,C/C(=N\NC(=O)c1ccc(C)cc1)C1C(=O)c2ccccc2C1=O,-89.4% (active)
6,CCN(CC)CCCSc1nc2ccccc2s1,-73.9% (active)
7,CC(C)n1ncc2c(C(=O)N3CCN(Cc4cccs4)CC3)cc(C3CC3)nc21,-22.9%
8,CCCCNC(=O)c1nc(C2CCN(S(=O)(=O)c3ccc(F)c(F)c3)CC2)oc1-c1cccc(C(F)(F)F)c1,7.15%
9,CC1(C(=O)NS(=O)(=O)C2CC2)CCCN(C(=O)CSc2ccccc2)C1 (centres undefined),0%
10,CCc1nnc(NC(=O)CCC(=O)NCc2ccccc2OC)s1,14.9%
11,COC(=O)[C@@]12C[C@@H](CC(=O)NCc3cccc(C(F)(F)F)c3)C(=O)N(Cc3ccco3)C1=CCC(C)(C)C2,-1.5%
12,O=C(c1cc(C2CCCCN2S(=O)(=O)c2ccccc2)on1)N1CCOCC1 (centres undefined),44.2%
13,CCCCNCCS(=O)(=O)NCc1ccccc1,-71.2% (active)
14,Cc1ccc(SC(CC(=O)c2ccc(C(C)(C)C)cc2)C(=O)O)cc1 (centres undefined),-80.7% (active)
15,CCCS(=O)(=O)NC(=O)C1(C)CCCN(C(=O)c2cccs2)C1 (centres undefined),-7.3%
16,CCC1OC(C2CC2)CC2=C1C(=O)OC(C)(C)O2 (centres undefined),14.7%
17,COc1ccc(-n2cc(CNC3CCOCC3)c(-c3cccc(F)c3)n2)cc1,-0.354%
18,COc1ccc(C2C(C#N)=C(N)Oc3n[nH]c(C)c32)cc1CN1CCN(c2ccc(F)cc2)CC1 (centres undefined),-95% (active)
19,CC1CCN(c2ccc([N+](=O)[O-])c(SCCO)c2)CC1,-51.8% (active)
